Source: PubChem BioAssay (National Center for Advancing Translational Sciences (NCATS))
TSHR agonist: TSH receptor (human) agonism; Potency, µM (titrated, usually from 57.1 µM), inactives show at the highest dose activation, hits mostly activators; HEK293-CNG-TSHR cells (CNG channel as cAMP sensor), membrane potential dye, cAMP; actives 0.48% (n = 73,000); active = well fitted activation curve with a large enough effect in the main read-out, with a control signal flat, not every such curve was filed as active; inconclusive = small, poorly fitted or top-dose-only effect, or a change in a side signal; inactive = no such curve, though single readings can be large or run the other way; % of control where 0% means no effect;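 note: the control signal comes from parental cells without the receptor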
Target sequence (P16473 whole entry, looked up): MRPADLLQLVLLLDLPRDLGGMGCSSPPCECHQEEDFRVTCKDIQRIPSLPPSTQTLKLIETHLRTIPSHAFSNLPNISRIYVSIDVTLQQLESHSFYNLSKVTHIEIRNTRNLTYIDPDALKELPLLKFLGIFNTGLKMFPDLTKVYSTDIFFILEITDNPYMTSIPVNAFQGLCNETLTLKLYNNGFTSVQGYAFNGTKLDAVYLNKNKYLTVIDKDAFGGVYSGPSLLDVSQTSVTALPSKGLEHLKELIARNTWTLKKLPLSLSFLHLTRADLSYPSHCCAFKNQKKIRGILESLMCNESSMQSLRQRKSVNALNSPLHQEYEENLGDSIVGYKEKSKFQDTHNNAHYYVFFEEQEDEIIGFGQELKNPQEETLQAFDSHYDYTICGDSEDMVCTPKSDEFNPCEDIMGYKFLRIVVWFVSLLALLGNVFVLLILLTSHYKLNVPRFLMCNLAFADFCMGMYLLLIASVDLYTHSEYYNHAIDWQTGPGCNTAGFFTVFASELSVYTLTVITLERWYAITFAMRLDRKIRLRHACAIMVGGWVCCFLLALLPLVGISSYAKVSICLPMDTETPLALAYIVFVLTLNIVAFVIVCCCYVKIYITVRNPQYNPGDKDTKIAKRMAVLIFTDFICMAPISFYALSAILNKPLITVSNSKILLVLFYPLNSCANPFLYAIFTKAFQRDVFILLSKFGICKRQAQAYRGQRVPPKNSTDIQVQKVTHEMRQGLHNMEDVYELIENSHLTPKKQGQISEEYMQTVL
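HEK 293 cells stably expressing TSHR and a modified CNG channel, with CNG-only parental cells as counterscreen, were preloaded 60 min at room temperature with membrane potential dye containing 100 uM RO 20-1724. Compound exposure was 30 min, and depolarization was read as fluorescence at 590 nm.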
HEK293 cAMP ctrl: raises cAMP in parental HEK293 cells, TSHR agonist counter-screen. AID 938. Potency, µM (series often up to 57.1 µM), for the others: top-dose activation, hits mostly activators. actives 2.5% (n = 73,000). parental HEK293 CNG cAMP sensor, membrane potential fluorescence; active = well fitted activation curve with a large enough effect; inconclusive = small, poorly fitted or top-dose-only effect; inactive = no such curve, though single readings can be large or run the other way; note: % of control where 0% means no effect; nearly all actives have a fitted effect of over 55% in size
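Parental HEK 293 cells stably expressing a modified CNG channel (no TSHR) report cAMP rise as membrane depolarization. Membrane potential dye with 100 uM RO 20-1724 was loaded for 60 min at room temperature, then compound added for 30 min; fluorescence read at 590 nm.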
Active calls of the source: *; ? = inconclusive; · = no result shown; [ ] = dose if it differs, or a comment. Most compounds without a hit are left out; they make up all but 2.9% or so of the library. Potency is the fitted concentration of half-maximal effect.

SMILES	TSHR agonist	HEK293 cAMP ctrl
C[N+](C)([O-])Cc1cc(-c2ccccc2)ccc1O	5.7%[11.4 µM]	5.5%[11.4 µM]
CC(=O)C1=C(O)C=C(c2ccco2)CC1c1ccco1 (stereo unspecified)	?	15.8µM*
O=C(NCCN1CCCCC1)c1ccc(Cc2nc3ccccc3[nH]2)cc1	-4.3%	-13.3%
C[N+](C)(C)c1nc(N)nc2c1ncn2[C@H]1O[C@@H](CO)[C@@H](O)[C@H]1O	1.6%[11.4 µM]	7.4%[11.4 µM]
CN1CCN(c2ncc3nc(-c4cccc(C#N)c4)c(=O)n(CCC#N)c3n2)CC1	-3.3%	-14.6%
COc1c(O)cc2oc3cc(O)c(CC=C(C)C)c(O)c3c(=O)c2c1CC=C(C)C	0.2%	-10.7%
Cc1ccc(S(=O)(=O)O[C@@H]2[C@H]([C@@H]3COC(C)(C)O3)O[C@H]3OC(C)(C)O[C@@H]32)cc1	0.3%[11.4 µM]	-10.9%[11.4 µM]
COc1ccc(NC(=O)Cc2ccc(Cl)cc2)cc1NC(=O)c1ccco1	-6.2%	-9.7%
CN(C)CCN(c1ccccn1)c1ccccn1	1.5%[11.4 µM]	-1.7%[11.4 µM]
COc1ccc(C(C(=O)NC2CCCC2)N(CCN(C)C)C(=O)c2snc(C(N)=O)c2N)cc1 (stereo unspecified)	6.1%	19.4%
O=C(c1ccccc1)n1nc(-c2ccccc2)nc1NCc1ccco1	25.1µM*	19.4%
O=C(NCc1cccc(C(F)(F)F)c1)C1CCCN(c2ncccn2)C1 (stereo unspecified)	3.3%	13.5%
Cn1c(=O)c(CCc2ccccc2)nc2cnc(OCc3ccccc3)nc21	?	1µM*
N#Cc1nc(-c2ccccc2F)oc1N1CCCC1	22.0%	19.7%
Cc1nc(N2CCOCC2)c2nc(-c3ccccc3)n(CCN3CCCCC3)c2n1	9.6%	9.4%
COc1ccc(CCn2nnnc2C(c2ccc(C)cc2)N2CCN(C)CC2)cc1OC (stereo unspecified)	4.9%	12.1%
CC(C)C(c1nnnn1C1CCCCC1)N1CCc2ccccc2C1 (stereo unspecified)	?	5.01µM*
COc1cc(OC)cc([C@H](CNc2ncnc3c2ncn3[C@@H]2O[C@@H](CO)[C@H](O)[C@@H]2O)c2ccccc2C)c1	·	3.7%
COCC(=O)n1nc(-c2ccccc2)nc1NCc1ccc(F)cc1	·	11.5%
COCCn1c(=O)c(-c2ccc(OC)cc2)nc2cnc(N3CCN(C)CC3)nc21	-3.6%	14.1%
Cn1c(/C(C#N)=C(\O)COc2ccc3ccccc3c2)nc2ccccc21	?	15.8µM*
N[C@@H]1C=CC=C(C(=O)O)C1	·	-6.6%
CCOc1ccccc1NC(=O)N1CCCC1C(=O)Nc1ccc(-n2cnnn2)c(C)c1 (stereo unspecified)	20µM*	-1.9%
COc1ccc(C2=NOC(C(=O)N3CCCc4ccccc43)C2)cc1 (stereo unspecified)	8.2%	29.0%
Cn1c(=O)[nH]c(=O)c2c1nc(CN1CCN(c3cccc(Cl)c3)CC1)n2Cc1ccccc1Cl	·	-6.7%
SMILES	TSHR agonist	HEK293 cAMP ctrl
CSCSC1=C(C#N)C(c2ccc(Cl)cc2)C(C(C)=O)=C(C)N1 (stereo unspecified)	?	25.1µM*
Oc1cc(CN2COc3ccccc32)c(O)cc1CNC1CCCCC1	-3.7%[11.4 µM]	-4.3%[11.4 µM]
COc1ccccc1N1CCN(c2nc(C)nc3c2oc2ccccc23)CC1	?	25.1µM*
Nc1nc(N2CCCCC2)nc2ccccc12	9.7%	9.5%
COCCN(C(=O)CNC(=O)c1ccco1)C(C(=O)NC1CCCCC1)c1cccc(OC)c1 (stereo unspecified)	8.5%	4.5%
Cc1nn(-c2ccccc2)c2sc(C(=O)N3CCc4ccccc4C3)cc12	?	20µM*
COc1ccccc1NC(=O)c1ccccc1-c1nc(-c2ccccc2OC)no1	?	25.1µM*
O=c1cnc2cnc(Oc3ccccc3)nc2n1CCc1ccccc1	?	1.58µM*
CN(C)CCN(Cc1ccccc1)S(=O)(=O)c1cccc2cccnc12	13.9%	11.0%
CN1CCN(C(=O)c2nc3ccc(Cl)cc3[nH]2)CC1	4.6%	10.6%
Cc1ccccc1NC(=O)CSC(N)=O	-25.7%	-8.9%
C=C(C)CSc1nnc(-c2cccc(S(=O)(=O)N(C)C)c2)n1-c1cc(OC)ccc1OC	?	12.6µM*
CC(=O)N[C@@H]1CONC1=O	1.7%[11.4 µM]	1.7%[11.4 µM]
C=CCn1c(=O)c(C(=O)Nc2ccccc2OC)c(O)c2ccccc21	-6.7%[11.4 µM]	8.0%[11.4 µM]
CC(C)(C)OC=O	-6.1%	-13.1%
Cc1ccccc1-c1cc(Nc2ccc(F)cc2)ncn1	-10.4%	12.5%
CN(CC(=O)O)Cc1c[nH]c2ccccc12	3.1%[11.4 µM]	-1.5%[11.4 µM]
CC(C)NC[C@@H](O)COc1ccccc1-n1cccc1	15.4%	25.7%
Cc1ncc(COP(=O)(O)O)c(C)c1O	0.1%[11.4 µM]	3.5%[11.4 µM]
C=CCC1(C)OC=Cc2nc3cc(Cl)c(Cl)cc3nc21 (stereo unspecified)	14.9%[11.4 µM]	27.5%[11.4 µM]
Cn1cc(C(=O)c2ccccc2)cc1-c1nc2ccccc2n1C	35.1%	29.7%
O=C(Nc1ccccc1N1CCCC1)c1cc2ccccc2o1	0.8%	14.6%
Cc1ccc(S(=O)(=O)/C=C\C#N)cc1	10.9%	-13.9%
CC1=C(C(=O)OCc2ccccc2)C(c2ccco2)C2=C(CC(C)(C)CC2=O)N1 (stereo unspecified)	·	12.0%
CN(N=O)c1ccc(/C=C\c2ccnc3ccccc23)cc1	-2.2%[11.4 µM]	0.7%[11.4 µM]
SMILES	TSHR agonist	HEK293 cAMP ctrl
CSc1ccc(S(=O)(=O)NCc2ccccc2Cl)cc1	51.3%	0.8%
C[C@H]1CN(CCO)CCN1c1ccccc1	-5.3%[11.4 µM]	-0.3%[11.4 µM]
CC(C)CNC(=O)O	1.6%[11.4 µM]	-0.5%[11.4 µM]
CC(C)=CCC/C(C)=C/CO/N=C1/C[C@@H](O)[C@@H](O)[C@@H]2[C@H]3C(=O)N(c4ccc(F)cc4F)C(=O)[C@@H]3CC[C@H]12	1.3%[11.4 µM]	0.9%[11.4 µM]
Cc1nc(N2CCN(c3ccccc3)CC2)c2c3c(sc2n1)CCC3	15.8µM*	-2.6%
COc1cccc(OCCSc2nnc3sc4ccccc4n23)c1	?	15.8µM*
CC(C)[C@@H](C)/C=C\[C@@H](C)[C@@H]1CC[C@H]2C3=CC=C4C[C@@H](O)CC[C@]4(C)[C@H]3CC[C@]21C	0.2%[11.4 µM]	-8.7%[11.4 µM]
c1ccc2nc3c(nc2c1)c1ccccc1n3CCN1CCOCC1	15.8µM*	21.5%
COc1ccccc1-n1cnnc1SCC(=O)c1cc(C)n(Cc2cccs2)c1C	?	31.6µM*
CN(C)Cc1ccccc1-c1nccc(NCc2cccs2)n1	?	25.1µM*
CCn1c(SCC(=O)N2CCN(c3ccccc3)CC2)nc2c(c1=O)SC(C)C2 (stereo unspecified)	?	25.1µM*
FC(F)(F)c1ccc(N2CCN(c3cc(-c4ccccc4)nc4ncnn34)CC2)nc1	?	15.8µM*
c1ccc(-c2nc(N3CCOCC3)c3ccccc3n2)nc1	0.1%	4.5%
Nc1nnc(CCCCc2cccs2)o1	?	0.501µM*
COc1ccc(OCCCC(=O)N2CCCc3ccccc32)cc1	?	15.8µM*
O=C(O)c1ccc(F)c(S(=O)(=O)Nc2cccc(F)c2)c1	-6.3%	-14.0%
O=C(c1cccc(F)c1)N1C2C=CC(C2)C1(C(F)(F)F)C(F)(F)F (stereo unspecified)	25.1µM*	23.2%
